For one assay, the system named is Staphylococcus aureus. The note with it: Concentration 20 uM; ASSAY_TEST Inhibition of Bacterial Growth; detection method Absorption (OD600); MEDIA CAMHB; plate type 384well; NBS; CORNING #3640; time 18 hr.
The subject of the next assay is Escherichia coli. The note with it: Concentration 20 uM; ASSAY_TEST Inhibition of Bacterial Growth; detection method Absorption (OD600); MEDIA CAMHB; plate type 384well; NBS; CORNING #3640; time 18 hr.

Potency and affinity values are given separately.

In the case of `CC(=O)O[C@]1(C(C)=O)CC[C@H]2[C@@H]3C[C@H](C)C4=CC(=O)CC[C@]4(C)[C@H]3CC[C@@]21C` [MEDROXYPROGESTERONE ACETATE], the Inhibition in the assay with Staphylococcus aureus was found to be 10.39%; in the assay with Escherichia coli, 2%.

Regarding `NS(=O)(=O)c1cc2c(cc1C(F)(F)F)NCNS2(=O)=O` [HYDROFLUMETHIAZIDE], the Inhibition in the assay on Staphylococcus aureus is on record as 14.86%; with Escherichia coli, 7.25%.

Consider `CC12CC3CC(C)(C1)CC(N)(C3)C2.Cl` [MEMANTINE HYDROCHLORIDE], for which the Inhibition was 17.71% in the assay on Staphylococcus aureus and 5.88% in the assay with Escherichia coli.

As to `NC(=O)c1cccnc1` [NIACINAMIDE], the Inhibition in the assay with Staphylococcus aureus is given as 11.51%; in the assay on Escherichia coli it was 3.02%.

Take `CCCCCCCCCCC[C@@H](C[C@@H]1OC(=O)[C@H]1CCCCCC)OC(=O)[C@H](CC(C)C)NC=O` [ORLISTAT]: the Inhibition in the assay with Staphylococcus aureus is on record as 11.59%; in the assay with Escherichia coli it was -4.78%.

For `Nc1nc(Cl)nc2c1ncn2[C@@H]1O[C@H](CO)[C@@H](O)[C@H]1O`, the Inhibition with Staphylococcus aureus was -10.52%; in the assay with Escherichia coli it was 3.01%.

Consider `CN1CCC(=C2c3ccccc3C=Cc3ccccc32)CC1.Cl` [CYPROHEPTADINE HYDROCHLORIDE], for which the Inhibition in the assay on Staphylococcus aureus worked out at 5.98%; in the assay with Escherichia coli, 6.77%.

On to `CC(=O)O[C@H]1C[C@@H]2CC[C@@H]3[C@H](CC[C@@]4(C)[C@H]3C[C@H]([N+]3(C)CCCCC3)[C@@H]4OC(C)=O)[C@@]2(C)C[C@@H]1N1CCCCC1.[Br-]` [VECURONIUM BROMIDE], for which the figures for the Inhibition in the assay with Staphylococcus aureus and with Escherichia coli were -16.09% and 5.67%, respectively.

For `CCC(=O)O[C@]1(C(=O)CCl)[C@@H](C)C[C@H]2[C@@H]3CCC4=CC(=O)C=C[C@]4(C)[C@@]3(F)[C@@H](O)C[C@@]21C` [CLOBETASOL PROPIONATE], the Inhibition is given as -12.08% in the assay on Staphylococcus aureus and -1.37% in the assay on Escherichia coli.

With `Cc1ncc([N+](=O)[O-])n1CC(O)CCl` (configuration not stated) [ORNIDAZOLE], the Inhibition with Staphylococcus aureus is 10.83%; in the assay on Escherichia coli, 5.05%.

Consider `CNC(=C[N+](=O)[O-])NCCSCc1csc(CN(C)C)n1` [NIZATIDINE], for which the Inhibition in the assay with Staphylococcus aureus amounted to 11.02%; in the assay on Escherichia coli it was 4.27%.

With `C=C1/C(=C\C=C2/CCC[C@]3(C)[C@@H]([C@H](C)/C=C/[C@@H](O)C4CC4)CC[C@@H]23)C[C@@H](O)C[C@@H]1O` [CALCIPOTRIENE], the values for the Inhibition in the assay on Staphylococcus aureus and in the assay on Escherichia coli were 9.78% and 4.8%, respectively.

For `NNC(=O)c1ccncc1` [ISONIAZID], the Inhibition amounted to 8.75% in the assay with Staphylococcus aureus and 0.87% in the assay on Escherichia coli.

`COC1=CC(=O)C[C@@H](C)[C@]12Oc1c(Cl)c(OC)cc(OC)c1C2=O` [GRISEOFULVIN]: the Inhibition was determined as 7.83% in the assay with Staphylococcus aureus and 2.08% in the assay with Escherichia coli.

For the molecule `Cc1ccc(C)c(OCCCC(C)(C)C(=O)O)c1` [GEMFIBROZIL], the Inhibition in the assay on Staphylococcus aureus came to 11.1%; in the assay with Escherichia coli, 2.56%.

Turning to `COC(=O)Nc1nc2cc(C(=O)c3ccccc3)ccc2[nH]1` [MEBENDAZOLE], the Inhibition with Staphylococcus aureus came to 7.86%; with Escherichia coli it was 3.86%.

For the molecule `CCOC(=O)c1ccc(OC(=O)CCCCCN=C(N)N)cc1.CS(=O)(=O)O`, the results for the Inhibition in the assay on Staphylococcus aureus and in the assay on Escherichia coli were 11.22% and -0.78%, respectively.

For `O=C(O)c1cc2ccccc2c(Cc2c(O)c(C(=O)O)cc3ccccc23)c1O.OCCOCCN1CCN(C(c2ccccc2)c2ccc(Cl)cc2)CC1` [HYDROXYZINE PAMOATE], the Inhibition with Staphylococcus aureus worked out at 11.96%; in the assay with Escherichia coli, 0.33%.

In the case of `Cl.OC(CCN1CCCC1)(c1ccccc1)C1CCCCC1` (configuration not stated) [PROCYCLIDINE HYDROCHLORIDE], the Inhibition with Staphylococcus aureus is 17.75%; with Escherichia coli, -5.9%.

For `COC(=O)C1=C(C)NC(C)=C(C(=O)OC(C)C)C1c1cccc2nonc12` (configuration not stated) [ISRADIPINE], the Inhibition is on record as 14.31% with Staphylococcus aureus and -0.09% in the assay on Escherichia coli.

With `CC1(C)O[C@@H]2C[C@H]3[C@@H]4C[C@H](F)C5=CC(=O)C=C[C@]5(C)[C@@]4(F)[C@@H](O)C[C@]3(C)[C@]2(C(=O)CO)O1` [FLUOCINOLONE ACETONIDE], the Inhibition in the assay on Staphylococcus aureus is listed as -31.13%; in the assay on Escherichia coli, 6.84%.

Turning to `CCN1CCC[C@H]1CNC(=O)c1cc(S(N)(=O)=O)ccc1OC` [LEVOSULPIRIDE], the values for the Inhibition with Staphylococcus aureus and in the assay on Escherichia coli were 7.78% and 3.44%, respectively.

Regarding `OCc1cccnc1` [NICOTINYL ALCOHOL], the Inhibition was found to be 10.46% with Staphylococcus aureus and 0.45% with Escherichia coli.

As to `COc1ccnc(C[S+]([O-])c2nc3cc(OC(F)F)ccc3[n-]2)c1OC.O.[Na+]` (configuration not stated) [PANTOPRAZOLE SODIUM], the Inhibition in the assay on Staphylococcus aureus is recorded as 15.25%; with Escherichia coli it was 1.53%.

Regarding `CN1CCCC(n2nc(Cc3ccc(Cl)cc3)c3ccccc3c2=O)CC1.Cl` (configuration not stated) [AZELASTINE HYDROCHLORIDE], the Inhibition in the assay on Staphylococcus aureus is -20.95%; with Escherichia coli, 3.65%.

Consider `CC1CC2C3CCC4=CC(=O)C=CC4(C)[C@@]3(Cl)C(O)CC2(C)C1(O)C(=O)CO` (some centres not stated), for which the Inhibition is 12.42% in the assay on Staphylococcus aureus and 5.77% with Escherichia coli.

A word on the Inhibition: it is the drop in the measured response relative to a control, in per cent.

The record behind these values is ChEMBL document CHEMBL4513141, “CO-ADD screening of NIH (USA) - Clinical Collection” (2021).
